Screening data from PubChem.
Sm TGR inh: qHTS Assay for the Inhibitors of Schistosoma Mansoni Peroxiredoxins; Schistosoma mansoni thioredoxin glutathione reductase (TGR), Q962Y6; purified TGR, DTNB reduction, TNB absorbance 405 nm; Potency, µM (series often up to 114 µM), for inactives: at the top dose activity change, negative = inhibition, hits mostly inhibitors; 3% of 360,000 active; note: potency is the fitted concentration of half-maximal effect; nearly all actives have a fitted effect of over 60% in size
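Kinetic colorimetric format: TGR-catalysed, NADPH-driven DTNB reduction monitored via TNB absorbance. Enzyme dispensed at 20 nM; compound exposure 15 min at room temperature before reaction start.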
Vaccinia Venus: qHTS for Stage-Specific Inhibitors of Vaccinia Orthopoxvirus: Venus Reporter Primary qHTS; Potency, µM (doses to about 36.5 µM), for inactives: at the highest dose activity change, negative = inhibition, usual class: inhibitors; 0.46% of 330,000 active; Vaccinia virus Venus reporter expression, fluorescence; calls by dose curve; tested in A549 cells; note: potency is the fitted concentration of half-maximal effect; nearly all actives have a fitted effect of over 30% in size
FMDV antiviral: High Throughput Screening for Foot and Mouth Disease Virus Antivirals; FMDV antiviral cell-based qHTS; Potency, µM (doses to about 57.9 µM), inactives show top-dose activity change, negative = inhibition, most hits filed as inhibitors; 1.2% of 410,000 active; AID 1159524, 2015; calls by dose curve; tested in HEK293T cells; note: read-out not given here; potency is the fitted concentration of half-maximal effect; nearly all actives have a fitted effect of over 45% in size
HCMV inh: qHTS Assay for inhibitors of the human cytomegalovirus (HCMV); HFF cells, HCMV-luciferase reporter, 72 h; hits give low values; 4.5% of 410,000 active; AID 1259415, 2018; activity change, negative = inhibition, % at 57.5 µM; in the data active = activity change below about -60%; inconclusive = no clear call, values can overlap the other calls; inactive = above about -39%
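Luciferase read-out from HCMV-luciferase-infected HFFs (MOI 1 PFU/cell) 72 h post infection at 37C; compounds added after 16 h cell attachment; activity normalized between buffer-only basal and Salinomycin (10uM) inhibitor controls.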
Vaccinia mCherry: qHTS for Stage-Specific Inhibitors of Vaccinia Orthopoxvirus: mCherry Reporter Primary qHTS; Potency, µM (titrated, usually from 36.5 µM), without a hit: top-dose activity change, negative = inhibition, most hits filed as inhibitors; Vaccinia virus mCherry reporter infection, fluorescence; AID 720579, 2013; 0.63% of 310,000 active; calls by dose curve; tested in A549 cells; note: potency is the fitted concentration of half-maximal effect; nearly all actives have a fitted effect of over 35% in size
HCV inh: qHTS Assay for Inhibitors of Hepatitis C Virus (HCV); Huh7.5.1 HCVcc-Cre infection, luciferase reporter, 44 h; Potency, µM (titrated, usually from 41.8 µM), for the others: top-dose activity change, negative = inhibition, hits mostly inhibitors; 3.4% of 340,000 active; note: potency is the fitted concentration of half-maximal effect
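Cells (1,000/well) were plated 4 h before compound, then infected with HCVcc-Cre virus (~0.5 moi). After 44 h further culture, infection was read as luciferase luminescence following a 15 min substrate incubation at room temperature.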
Active calls of the source: *; i = inactive; ? = inconclusive; nt = not tested or not shown; [ ] = another dose, or the depositor's remark. In the library only some 9.3% were active in any assay of this set; here they are far more common. Unless noted, calls come from the whole dose curve; as a rule, active = well fitted curve in the direction sought with a large enough effect; inconclusive = small, poorly fitted or top-dose-only effect, or another doubt; inactive = no such curve, though single readings can be large; an effect the other way counts as inactive or inconclusive. % is set by controls: 0 for no effect and ±100 for the full control effect.

SMILES	Sm TGR inh	Vaccinia Venus	FMDV antiviral	HCMV inh	Vaccinia mCherry	HCV inh
Cc1sc2nc(SCc3ccc(C(=O)O)cc3)n(Cc3ccco3)c(=O)c2c1C	0%	-4%	-4%	0	-6%	13%
Cc1ccc(S(=O)(=O)CCC(=O)OCC(=O)Nc2sccc2C#N)cc1	nt	-4%	-9%	18	i	nt
O=C(Nc1nc2ccccc2n1CCN1CCOCC1)c1cn(-c2ccccc2)nc1-c1ccccc1	1%	?	0%	?	28µM*	10µM*
Cc1ccc(NC(=O)Cn2c(=O)n(CCC(=O)NCc3ccccc3Cl)c(=O)c3ccccc32)cc1	7%	-11%	-13%	-86*	-2%	nt
C[C@H](CO)N1C[C@H](C)[C@H](CN(C)S(C)(=O)=O)OCc2ccccc2-c2c(n(C)c3ccccc23)C1=O	nt	-10%	71%	10	0%	nt
Cc1cc(C)nc(N/N=C/c2cccc(Cl)c2)n1	-10%	nt	31%	-21	nt	-5%
CCOC(=O)c1c(C)[nH]c(C(=O)OCc2ccc(C)cc2)c1C	nt	nt	67%	-2	nt	?
C=CCNC1=C(Cl)C(=O)N(Cc2ccccc2)C1=O	40µM*	-2%	-4%	101	i	0%
CS(=O)(=O)c1ccc(N2CCN(c3ccccn3)CC2)c([N+](=O)[O-])c1	-19%	14%	29%	-10	-3%	7%
O=C(CC1(O)C(=O)Nc2cc(Cl)cc(Cl)c21)c1ccccc1O (configuration not stated)	1%	-13%	-18%	15	nt	25µM*
O=C(C[n+]1cccc(Br)c1)c1cccs1	1%	10%	-1%	33	54%	-4%
COc1ccc(OC)c(CNC(=O)c2ccc(C)c(NC(=O)C3=C(C)OCCS3)c2)c1	-13%	-18%[7.34 µM]	9%	14	-25%[7.34 µM]	?
COc1ccc2c(c1)[C@H]1[C@H](CO2)[C@H](c2ccccc2)[C@]2(C)C(=O)Nc3ccc(C)cc3C(=O)N12	nt	?	-25%	-26	-28%	11µM*
COc1ccc(OC)c(NC(=O)c2ccc3c(=O)n(CCc4ccccc4)c(=S)[nH]c3c2)c1	-1%	-9%	0.79µM*	?	-10%	?
COc1ccccc1NS(=O)(=O)c1ccc(NC(=O)c2ccccn2)cc1	2%	-18%	0%	?	-21%	2%
Cc1ccccc1CS(=O)(=O)c1ccc(C(=O)N2CCC(C)CC2)cc1[N+](=O)[O-]	89µM*	-5%	?	?	-6%	14%
O=C(CCN1C(=O)COc2ccccc21)N1CCN(c2ccccn2)CC1	3%	-8%	nt	-73*	-19%	-5%
COc1ccc(OC2CCN(S(=O)(=O)c3ccc(C(C)=O)cc3)CC2)cc1	3%	nt	-21%	-63*	nt	13µM*
COc1c(-c2coc3cc4c(cc3c2=O)CC(O)C(C)(C)O4)ccc2c1C=CC(C)(C)O2 (configuration not stated)	nt	11µM*	2.2µM*	nt	11µM*	nt
Cc1ccc(C)c(-c2[nH]ncc2CN2CCCC(CO)(Cc3ccccc3C)C2)c1 (configuration not stated)	8%	1%	-25%	-8	-18%	13µM*
CN(C)c1ccc(/C=C/C=C2/C(=O)NC(=O)N(c3ccccc3)C2=O)cc1	?	-6%	20µM*	-113*	7%	?
CCOc1ccccc1N1CCN(Cc2cccc(OC)c2O)CC1	-11%	nt	?	-14	nt	?
CN(CC(=O)Nc1ccncc1)S(=O)(=O)c1ccc(Br)cc1	-8%	nt	?	?	nt	-2%
COc1cc(-c2noc(C)c2/C=C/c2ccc(N)cc2)cc(OC)c1OC	-10%	?	-3%	-83*	?	?
O=C(C=Cc1ccco1)c1cc(Cl)ccc1O	nt	-11%	?	-33	i	-8%
